ABHD5 PLIN5 PPI: blocks binding of human ABHD5 to perilipin-5. hit rate 0.78% among 360,000. Q00G26+Q8WTS1. inhibition, % at 4 µM. Split G. princeps luciferase complementation, luminescence, 4 h;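 active means inhibition above the mean inhibition across every tested compound plus 3 SD, cut at about 22% in these data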;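 further: 0% = DMSO only wells and the 100% control is not disclosed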
Granule exo inh: lytic granule exocytosis inhibition; TALL-104 LAMP-1 surface exposure, flow cytometry; cells stimulated with thapsigargin and PMA; inhibition, % at 10 µM; hit rate 0.66% among 360,000;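 active means inhibition above about 55%, limit read from the data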
Rce1 inh: inhibitors of yeast Ras-converting enzyme; Q03530; calls only; hit rate 0.27% among 290,000; yeast membranes, quenched prenylated peptide cleavage fluorescence;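 active means fall in fluorescence gain of 50% or more versus controls, with final raw signal at or below 3038400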;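 further: plate controls were neutral control wells for no effect and wells lacking membranes for full effect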
Platelet DG rel: modulates dense granule release in human platelets. hit rate 0.22% among 300,000. inhibition, %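 (compounds screened at 7.5 µM in platelet-rich plasma)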. human platelet-rich plasma, SFLLRN dense granule ATP release, luminescence;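 active means mean replicate score, as percent of positive control, at or above 50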
PfM18AAP inh-1: blocks P. falciparum M18 aspartyl aminopeptidase. recombinant PfM18AAP, H-Glu-NHMec fluorogenic cleavage. inhibition, % at 7.35 µM. hit rate 1.2% among 290,000. AID 1822;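 active means inhibition above the campaign mean inhibition over all tested compounds plus 3 SD, cut at about 28% in these data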;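 further: 0% = plate median of test compound wells and 100% = 2 mM ZnCl2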
PfM18AAP inh-2: confirmation of Plasmodium falciparum M18 aspartyl aminopeptidase inhibitors. shares compounds with PfM18AAP inh-1. recombinant PfM18AAP, H-Glu-NHMec fluorogenic cleavage. inhibition, % at 7.35 µM. hit rate 28% among 2,400. AID 2170;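 active means mean inhibition over replicate wells above the hit cutoff set for the earlier primary screen, cut at about 29% in these data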;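 further: 0% = median of test compound wells and 100% = 2 mM ZnCl2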
CTSL1 confirm: Cathepsin L (human) inhibition, confirmation. inhibition, % at 5.96 µM. 2,400 tested, under 10 active. shares compounds with PfM18AAP inh-1. purified cathepsin L1, Z-Leu-Arg-MCA fluorescence;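 active means average inhibition across replicates above the hit cutoff set in the earlier primary screen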;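 further: 0% = median of test compound wells and 100% = Z-Phe-Ala-diazomethylketone 1 µM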
Target sequence (P07711 whole entry, looked up): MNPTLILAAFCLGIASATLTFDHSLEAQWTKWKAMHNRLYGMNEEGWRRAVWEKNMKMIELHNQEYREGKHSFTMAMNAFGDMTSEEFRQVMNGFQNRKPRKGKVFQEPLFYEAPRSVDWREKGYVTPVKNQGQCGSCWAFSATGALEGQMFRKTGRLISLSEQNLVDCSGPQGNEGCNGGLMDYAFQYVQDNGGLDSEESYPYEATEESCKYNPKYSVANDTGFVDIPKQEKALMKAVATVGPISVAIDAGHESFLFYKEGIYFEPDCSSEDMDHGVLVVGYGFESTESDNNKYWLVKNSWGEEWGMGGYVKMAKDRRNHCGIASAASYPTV
* = called active by the depositor; i = inactive; · = not tested or not shown. Hits are enriched below; roughly 2.6% of the tested compounds scored in any of these assays.

SMILES	ABHD5 PLIN5 PPI	Granule exo inh	Rce1 inh	Platelet DG rel	PfM18AAP inh-1	PfM18AAP inh-2	CTSL1 confirm
CCOc1ccc(/C=N/Nc2ccc(Cl)nn2)c(O)c1	-6	-10	i	8	36*	-30	-1
COCCNC(=O)NC1(C(F)(F)F)Oc2ccc(Cl)cc2O1 (configuration not stated)	1	2	i	1	83*	61*	1
COc1cccc(NCc2nnc(SCC(=O)N(C)C3CCS(=O)(=O)C3)n2C2CCCCC2)c1 (configuration not stated)	1	0	i	4	-8	·	·
Cc1nc2ccc(S(=O)(=O)NCC(=O)NC(C)c3ccccc3)cc2s1 (configuration not stated)	-7	1	i	-4	33*	-31	3
O=C(CSc1nc2ccccc2n1CCc1ccccc1)c1ccc(O)c(O)c1	-1	0	·	·	44*	11	-3
Cc1ccc(-c2cn3c(=S)[nH]nc3s2)cc1	0	1	i	4	64*	46*	1
Oc1c(C(c2ccccc2)N2CCCCC2)sc2ncnn12 (configuration not stated)	7	-1	i	0	57*	-26	-5
CCOC(=O)C1(Cc2ccccc2)CCN(Cc2cccc3c2OCO3)CC1	-4	5	i	-1	2	·	·
COc1cccc(-c2cccc(NC(=O)C3CCN(Cc4nccs4)CC3)c2)c1	0	0	i	3	5	·	·
COc1ccc(C(=O)Oc2ccc(/C=N/Nc3ccc(Cl)c(C(=O)O)c3)cc2OC)cc1	9	12	i	0	12	·	·
Cc1nn(C)c(-c2n[nH]c(=S)n2-c2ccccc2)c1Cl	-5	1	i	5	32*	-9	-6
Cc1c(O)ccc(C(=O)CN2CCN(Cc3ccc4c(c3)OCO4)CC2)c1O	0	1	i	6	93*	-18	2
O=C(Nc1ncn[nH]1)c1ccc([N+](=O)[O-])cc1[N+](=O)[O-]	-2	-4	i	0	44*	34*	1
O=Cc1cn(-c2ccccc2)nc1-c1cccnc1	-5	2	i	-3	2	·	·
COC(=O)C(C)N(C(=O)c1cccc2ccccc12)c1c(C)cccc1C (configuration not stated)	-1	-1	i	4	-1	·	·
COC(=O)C1CC(=O)N(CCc2c[nH]c3ccccc23)C1 (configuration not stated)	-4	3	i	4	0	·	·
Cc1ccc(NC(=O)NNC(=O)c2ccccc2)cc1	-5	-3	i	6	16	·	·
COCCN=c1scc(-c2cccs2)n1/N=C/c1ccc(O)c(O)c1O	-7	2	i	3	42*	12	4
CCNC(=O)C1(C)CCCN(C(=O)/C=C/c2ccccc2)C1 (configuration not stated)	4	-9	·	·	·	·	·
CCOC(=O)c1c(C)oc2c1c1c(c3ccccc32)OCN(Cc2cccnc2)C1	-46	1	·	·	1	·	·
COc1cc(/C=N/n2cnnc2)ccc1OCc1ccccc1	0	1	i	-8	9	·	·
CCCCC(=O)Nc1cccc(NC(=O)c2cccc(Br)c2)c1	6	4	i	0	-5	·	·
Cc1ccc(NC(=S)NNC(=S)Nc2ccc(C)cc2)cc1	-19	0	·	·	·	·	·
C#CCn1c(=NC(=O)c2cc(Cl)sc2Cl)sc2cc(S(N)(=O)=O)ccc21	14	-2	i	-6	2	·	·
N#Cc1ccccc1CSc1ccccn1	-6	-8	i	2	0	·	·
SMILES	ABHD5 PLIN5 PPI	Granule exo inh	Rce1 inh	Platelet DG rel	PfM18AAP inh-1	PfM18AAP inh-2	CTSL1 confirm
CC1(C)Cc2c(c(N3CCOCC3)nc3sc(C(=O)Nc4ccccc4)c(N)c23)CO1	-3	3	i	1	37*	-45	1
Nc1nc(-c2cccnc2)nc2sc3c(c12)CCCC3	5	-4	i	4	5	·	·
CNC(=S)NNC(=O)c1cccs1	-2	1	i	-1	38*	14	1
COc1ccc(S(=O)(=O)Nc2cc(Sc3ncn[nH]3)c(O)cc2C)cc1	6	-3	·	·	·	·	·
CCN1C(=O)/C(=C\c2ccc3c(c2)OCO3)C(C(=O)OC)=C1C	13	1	i	-3	0	·	·
Cc1cc(NC(=O)c2ccc([N+](=O)[O-])cc2)n(CCC#N)n1	7	18	i	6	1	·	·
CC(Cl)C(=O)NNC(=O)CNS(=O)(=O)c1ccccc1 (configuration not stated)	4	-2	i	4	45*	20	-1
Cc1cc(C)n2nc(SCN3C(=O)c4ccccc4C3=O)nc2n1	0	-1	i	4	77*	-42	3
O=C(COc1ccccc1C(=O)c1cnn(-c2ccccc2)c1)Nc1ccc2ccccc2c1	-3	2	i	-5	-9	·	·
Oc1ccc(-c2nc(-c3ccc(O)c(O)c3)cs2)cc1	3	4	i	4	59*	71*	-13
CC(=O)Nc1ccc2nc(NC(=O)COc3cccc(C)c3)sc2c1	0	3	i	16	-2	·	·
COC(=O)/C=C1\SC(N2CCOCC2)=C(c2ccc(OC)cc2)C1=O	-10	1	i	2	47*	32*	-1
O=C(NCc1ccco1)c1cccc(NC(=O)c2ccccc2)c1	6	-2	i	1	2	·	·
O=C(O)c1csc(N/N=C/c2ccc(Br)cc2)n1	2	0	i	6	33*	-42	1
O=C(NNc1ccc([N+](=O)[O-])cc1)C1CC1c1ccccc1 (configuration not stated)	-3	-2	i	2	43*	15	3
COc1ccc(NC(=O)c2c(NC(=O)CCC(=O)O)sc3c2CCCCC3)cc1	-10	10	i	-5	44*	-46	-5
Cc1nc2ncccn2c1-c1csc(Nc2ccc(O)cc2)n1	-30	13	i	0	41*	43*	-2
O=C(N/N=C/c1ccc(F)cc1)c1sccc1OCc1ccc(F)cc1	3	1	i	-1	-18	·	·
O=C(CCS(=O)(=O)c1ccc(F)cc1)Nc1nc(-c2ccncc2)cs1	-5	-3	i	-9	52*	18	1
CS(=O)(=O)c1ccc(-c2cnc3c(NC=O)cc(-c4ccsc4)cn23)cc1	4	-6	·	·	·	·	·
COc1ccc(C(=O)NNC(=O)Nc2ccc(C)cc2)cc1	-4	-2	i	0	45*	25	3
Cc1cc(NS(=O)(=O)c2ccc(Nc3nc(-c4ccc(O)cc4)cs3)cc2)no1	-5	0	i	0	43*	18	-4
Cc1ccc(/C=C/C(=O)Nc2ccncc2)o1	7	1	i	-1	-6	·	·
Cc1cc(C)c(NC(=O)/C=C\C(=O)O)c(Cl)c1	7	-2	i	4	-26	·	·
CCOC(=O)c1nc(C)[nH]c1C(=O)OCC	0	-5	i	-3	-1	·	·
Cc1ccc(OCC(=O)Nc2nnc(S(=O)(=O)N3CCCCCC3)s2)cc1	3	-4	i	4	1	·	·
Oc1ccc(NCc2ccccc2OCc2ccccc2)cc1	-9	2	i	4	49*	-21	-2
